From PubChem BioAssay AID1159580 (chemical genetic matrix, 2015)
The campaign covered roughly 5,500 compounds. About 2,000 (36%) were called active. Another 18% or so got no clear call; they are omitted. No stated cut-off is given here; in the data, active means normalized growth mostly below about 0.91 (no sharp cut-off); inconclusive means no clear call, values can overlap the other calls; inactive means mostly above about 0.92. The list shows a part of the results.

Assay: chemical genetic growth profiling, strain panel (AID 1159580);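 further: tested at 20 µM; growth read once vehicle control cultures reached saturation at 30 °C; 1 = growth at the plate median or of vehicle wells; lower values mean less growth of the strain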
Conditions: growth OD

Measured: normalized growth

O=C(NCO)c1cccnc1
inactive: S. cerevisiae deletion strains, locus YJR075W, strain HOC1, hits give low values 0.992 | S. cerevisiae deletion strains, locus YKL009W, strain mrt4, hits give low values 0.984 | S. cerevisiae deletion strains, locus YKL068W, hits give low values 0.974 | S. cerevisiae deletion strains, locus YKL085W, strain MDH1 (second series), hits give low values 1 | S. cerevisiae deletion strains, locus YKL085W, strain MDH1, hits give low values 1 | S. cerevisiae deletion strains, locus YKL160W, strain elf1, hits give low values 1.01 | S. cerevisiae deletion strains, locus YKL190W, strain CNB1, hits give low values 0.997 | S. cerevisiae deletion strains, locus YKR001C, strain vps1, hits give low values 0.99 | S. cerevisiae deletion strains, locus YKR026C, strain gcn3, hits give low values 1.01 | S. cerevisiae deletion strains, locus YKR091W, strain srl3, hits give low values 1 | S. cerevisiae deletion strains, locus YLL001W, strain dnm1, hits give low values 0.992 | S. cerevisiae deletion strains, locus YLL026W, hits give low values 1 | S. cerevisiae deletion strains, locus YLL041C, strain sdh2, hits give low values 1.01 | S. cerevisiae deletion strains, locus YLR027C, strain aat2, hits give low values 1.01 | S. cerevisiae deletion strains, locus YLR039C, strain RIC1, hits give low values 0.939 | S. cerevisiae deletion strains, locus YLR058C, strain SHM2, hits give low values 0.986 | S. cerevisiae deletion strains, locus YLR102C, strain apc9, hits give low values 0.985 | S. cerevisiae deletion strains, locus YLR113W, strain HOG1, hits give low values 0.997 | S. cerevisiae deletion strains, locus YLR221C, strain rsa3, hits give low values 1.01 | S. cerevisiae deletion strains, locus YLR258W, strain gsy2, hits give low values 1.01 | S. cerevisiae deletion strains, locus YLR262C, strain YPT6 (second series), hits give low values 0.995 | S. cerevisiae deletion strains, locus YLR262C, strain YPT6, hits give low values 0.954 | S. cerevisiae deletion strains, locus YLR268W, strain sec22, hits give low values 0.993 | S. cerevisiae deletion strains, locus YLR320W, strain mms22, hits give low values 1 | S. cerevisiae deletion strains, locus YLR330W, strain CHS5, hits give low values 0.981 | S. cerevisiae deletion strains, locus YLR342W, strain FKS1 (second series), hits give low values 1.01 | S. cerevisiae deletion strains, locus YLR342W, strain FKS1, hits give low values 1.01 | S. cerevisiae deletion strains, locus YLR357W, strain rsc2, hits give low values 0.974 | S. cerevisiae deletion strains, locus YLR370C, strain arc18, hits give low values 1.01 | S. cerevisiae deletion strains, locus YLR371W, strain rom2, hits give low values 0.971 | S. cerevisiae deletion strains, locus YLR384C, strain iki3, hits give low values 0.997 | S. cerevisiae deletion strains, locus YLR418C, strain cdc73, hits give low values 1.03 | S. cerevisiae deletion strains, locus YML016C, strain PPZ1, hits give low values 0.998 | S. cerevisiae deletion strains, locus YML032C, strain rad52, hits give low values 0.975 | S. cerevisiae deletion strains, locus YML120C, strain ndi1, hits give low values 1.01 | S. cerevisiae deletion strains, locus YML124C, strain tub3, hits give low values 1 | S. cerevisiae deletion strains, locus YMR058W, strain fet3, hits give low values 1 | S. cerevisiae deletion strains, locus YMR078C, strain ctf18, hits give low values 0.993 | S. cerevisiae deletion strains, locus YMR125W, strain sto1, hits give low values 0.997 | S. cerevisiae deletion strains, locus YMR129W, hits give low values 0.987 | S. cerevisiae deletion strains, locus YMR205C, strain PFK2, hits give low values 0.992 | S. cerevisiae deletion strains, locus YMR223W, strain ubp8, hits give low values 0.988 | S. cerevisiae deletion strains, locus YMR231W, strain pep5, hits give low values 1.01 | S. cerevisiae deletion strains, locus YMR263W, strain SAP30, hits give low values 0.999 | S. cerevisiae deletion strains, locus YMR307W, strain GAS1, hits give low values 1.08 | S. cerevisiae deletion strains, locus YNL067W, strain RPL9B, hits give low values 0.995 | S. cerevisiae deletion strains, locus YNL071W, strain lat1, hits give low values 1.02 | S. cerevisiae deletion strains, locus YNL128W, strain TEP1, hits give low values 0.999 | S. cerevisiae deletion strains, locus YNL153C, strain GIM3, hits give low values 1 | S. cerevisiae deletion strains, locus YNL183C, strain NPR1, hits give low values 0.92 | S. cerevisiae deletion strains, locus YNL209W, strain ssb2, hits give low values 0.999 | S. cerevisiae deletion strains, locus YNL233W, strain BNI4, hits give low values 1.01 | S. cerevisiae deletion strains, locus YNL248C, strain rpa49, hits give low values 1 | S. cerevisiae deletion strains, locus YNL250W, strain rad50, hits give low values 0.983 | S. cerevisiae deletion strains, locus YNL271C, strain bni1, hits give low values 0.978 | S. cerevisiae deletion strains, locus YNL298W, strain CLA4, hits give low values 0.996 | S. cerevisiae deletion strains, locus YNL307C, strain MCK1, hits give low values 0.993 | S. cerevisiae deletion strains, locus YNL322C, strain KRE1 (second series), hits give low values 1.01 | S. cerevisiae deletion strains, locus YNL322C, strain KRE1, hits give low values 0.986 | S. cerevisiae deletion strains, locus YNR049C, strain mso1, hits give low values 1.01 | S. cerevisiae deletion strains, locus YNR052C, strain pop2, hits give low values 0.984 | S. cerevisiae deletion strains, locus YOL006C, strain TOP1, hits give low values 0.997 | S. cerevisiae deletion strains, locus YOL012C, strain htz1 0.887 | S. cerevisiae deletion strains, locus YOL147C, strain pex11, hits give low values 0.988 | S. cerevisiae deletion strains, locus YOR001W, strain rrp6, hits give low values 0.999 | S. cerevisiae deletion strains, locus YOR061W, strain CKA2, hits give low values 0.991 | S. cerevisiae deletion strains, locus YOR069W, strain VPS5, hits give low values 0.989 | S. cerevisiae deletion strains, locus YOR070C, strain gyp1, hits give low values 1 | S. cerevisiae deletion strains, locus YOR080W, strain dia2, hits give low values 1 | S. cerevisiae deletion strains, locus YOR083W, strain WHI5, hits give low values 1 | S. cerevisiae deletion strains, locus YOR106W, strain vam3, hits give low values 1.02 | S. cerevisiae deletion strains, locus YOR136W, strain idh2, hits give low values 0.982 | S. cerevisiae deletion strains, locus YOR144C, strain elg1, hits give low values 0.978 | S. cerevisiae deletion strains, locus YOR184W, strain ser1, hits give low values 0.959 | S. cerevisiae deletion strains, locus YOR231W, strain MKK1, hits give low values 0.98 | S. cerevisiae deletion strains, locus YOR265W, strain rbl2, hits give low values 1.01 | S. cerevisiae deletion strains, locus YOR270C, strain vph1, hits give low values 1.02 | S. cerevisiae deletion strains, locus YOR290C, strain snf2, hits give low values 0.943 | S. cerevisiae deletion strains, locus YOR316C, strain cot1, hits give low values 0.997 | S. cerevisiae deletion strains, locus YPL051W, strain arl3, hits give low values 1 | S. cerevisiae deletion strains, locus YPL055C, strain LGE1, hits give low values 1.02 | S. cerevisiae deletion strains, locus YPL078C, strain atp4, hits give low values 1.01 | S. cerevisiae deletion strains, locus YPL106C, strain sse1, hits give low values 0.998 | S. cerevisiae deletion strains, locus YPL240C, strain hsp82, hits give low values 1.02 | S. cerevisiae deletion strains, locus YPL241C, strain CIN2, hits give low values 0.958 | S. cerevisiae deletion strains, locus YPL256C, strain CLN2, hits give low values 0.985 | S. cerevisiae deletion strains, locus YPR119W, strain clb2, hits give low values 0.986 | S. cerevisiae deletion strains, locus YPR141C, strain kar3, hits give low values 0.992 | S. cerevisiae deletion strains, locus YPR163C, strain tif3, hits give low values 0.989 | S. cerevisiae deletion strains, locus YPR167C, strain met16, hits give low values 1 | S. cerevisiae deletion strains, strain wtn01, hits give low values 0.996 | S. cerevisiae strains, strain wild type, hits give low values 0.986
